According to PubChem BioAssay (EPA / NIEHS):
Where “and” joins values, the source holds several entries; their conditions need not be identical. Identical values can stand only once. More than one record can exist for a structure, and the calls need not agree. Calls of active or inactive are those of the source. How the source made its calls: active means hit-call score of the fitted dose curve at least 0.9, where 1 is the maximum; inactive means score below 0.9.

Columns and labels:
[1] = BSK_CASM3C_SRB: Viability Assessment in the BioMAP Diversity Plus: CASM3C Assay (AID 2283050); details: primary human coronary artery smooth muscle cells;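 further: cells exposed to compound for 24 h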
[2] = read-out: Thrombomodulin, THBD (gene 7056); test: BSK_CASM3C_Thrombomodulin: BioMAP Diversity Plus: CASM3C Assay for Thrombomodulin Biomarker Activity (AID 2283051); details: primary human coronary artery smooth muscle cells; actives raise or lower the signal;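 further: thrombomodulin protein level measured by ELISA 24 h after dosing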
[3] = read-out: Tissue Factor, F3 (gene 2152); test: BSK_CASM3C_TissueFactor: BioMAP Diversity Plus: CASM3C Assay for Tissue Factor Biomarker Activity (AID 2283052); details: primary human coronary artery smooth muscle cells; actives raise or lower the signal;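 further: cell surface tissue factor protein level read by ELISA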
[4] = read-out: Interferon-gamma inducible Protein 10 (IP10), CXCL10 (gene 3627); test: BSK_hDFCGF_IP10: BioMAP Diversity Plus: hDFCGF Assay for Interferon-gamma inducible Protein 10 (IP10) Biomarker Activity (AID 2283053); details: primary human foreskin fibroblasts; actives raise or lower the signal
Outline: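 Chemical-treated human skin fibroblasts (primary) were sampled at 24 h for IP-10 by ELISA. Both increases and decreases relative to DMSO were scored.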

[5] = read-out: Urokinase-type plasminogen activator receptor (uPAR), PLAUR (gene 5329); test: BSK_CASM3C_uPAR: BioMAP Diversity Plus: CASM3C Assay for Urokinase-type plasminogen activator receptor (uPAR) Biomarker Activity (AID 2283054); details: primary human coronary artery smooth muscle cells; actives raise or lower the signal;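 further: cell-surface uPAR protein level quantified by ELISA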
[6] = read-out: Vascular cell adhesion molecule 1 (VCAM1), VCAM1 (gene 7412); test: BSK_CASM3C_VCAM1: BioMAP Diversity Plus: CASM3C Assay for Vascular cell adhesion molecule 1 (VCAM1) Biomarker Activity (AID 2283055); details: primary human coronary artery smooth muscle cells; actives raise or lower the signal;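 further: VCAM-1 protein level quantified by ELISA on the cells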
[7] = read-out: Collagen III, COL3A1 (gene 1281); test: BSK_hDFCGF_CollagenIII: BioMAP Diversity Plus: hDFCGF Assay for Collagen III Biomarker Activity (AID 2283056); details: primary human foreskin fibroblasts; actives raise or lower the signal
Outline: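 Human foreskin fibroblast primary cultures sampled 24 h after dosing; Collagen III quantified by ELISA. Signal fitted bidirectionally against DMSO baseline.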

[8] = read-out: Epidermal growth factor receptor (EGFR), EGFR (gene 1956); test: BSK_hDFCGF_EGFR: BioMAP Diversity Plus: hDFCGF Assay for Epidermal growth factor receptor (EGFR) Biomarker Activity (AID 2283057); details: primary human foreskin fibroblasts; actives raise or lower the signal
Outline: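 Cell-based multiplexed assay in primary human foreskin fibroblasts. EGFR is read by ELISA 24 h after treatment and compared with DMSO controls.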

[9] = read-out: Interleukin-8 (IL8), CXCL8 (gene 3576); test: BSK_hDFCGF_IL8: BioMAP Diversity Plus: hDFCGF Assay for Interleukin-8 (IL8) Biomarker Activity (AID 2283058); details: primary human foreskin fibroblasts; actives raise or lower the signal
Outline: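 Primary human foreskin fibroblasts (hDFCGF system) dosed with chemical; IL-8 measured by ELISA 24 hours later. Bidirectional curve fitting relative to DMSO baseline; cytotoxicity tracked in parallel cultures by SRB total protein staining.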

[10] = BSK_hDFCGF_Proliferation: Cell Proliferation Assessment in the BioMAP Diversity Plus: hDFCGF Assay (AID 2283059); details: primary human foreskin fibroblasts;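 further: curves fitted for both rise and fall of signal versus DMSO baseline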
Outline: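 Steps: dose primary human dermal fibroblasts (foreskin); […] fix in 10% TCA; stain with 0.1% SRB; read 560 nm; fit gain or loss of signal against DMSO.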

[11] = read-out: Macrophage colony-stimulating factor (MCSF), CSF1 (gene 1435); test: BSK_hDFCGF_MCSF: BioMAP Diversity Plus: hDFCGF Assay for Macrophage colony-stimulating factor (MCSF) Biomarker Activity (AID 2283060); details: primary human foreskin fibroblasts; actives raise or lower the signal
Outline: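 Human foreskin fibroblast primary cultures; M-CSF measured by ELISA 24 hours after chemical dosing. Bidirectional fitting relative to DMSO, with overt cytotoxicity tracked by parallel SRB total-protein staining (0.1% SRB, 10% TCA fixation, 560 nm).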

[12] = BSK_hDFCGF_SRB: Viability Assessment in the BioMAP Diversity Plus: hDFCGF Assay (AID 2283061); details: primary human foreskin fibroblasts;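 further: cells exposed to compound for 24 h before the read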
Outline: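 Human foreskin fibroblasts in 96-well plates were treated 24 h. Total protein was measured by 0.1% SRB staining after 10% TCA fixation, read at 560 nm. Data were fitted bidirectionally against DMSO.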

[13] = read-out: TIMP metallopeptidase inhibitor 1 (TIMP1), TIMP1 (gene 7076); test: BSK_hDFCGF_TIMP1: BioMAP Diversity Plus: hDFCGF Assay for TIMP metallopeptidase inhibitor 1 (TIMP1) Biomarker Activity (AID 2283062); details: primary human foreskin fibroblasts; actives raise or lower the signal
Outline: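 Human foreskin fibroblast primary cultures dosed for 24 h; secreted/surface TIMP-1 quantified by ELISA. Bidirectional curve fitting against DMSO baseline; cytotoxicity tracked in parallel cultures by SRB total-protein staining.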

[14] = read-out: Monokine induced gamma interferon (MIG), CXCL9 (gene 4283); test: BSK_hDFCGF_MIG: BioMAP Diversity Plus: hDFCGF Assay for Monokine induced gamma interferon (MIG) Biomarker Activity (AID 2283063); details: primary human foreskin fibroblasts; actives raise or lower the signal
Outline: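 MIG/CXCL9 measured by ELISA 24 h after dosing primary human skin fibroblasts. Activity fitted in both directions against DMSO controls. Cytotoxicity was checked in parallel cultures by SRB staining read at 560 nm.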

[15] = read-out: Matrix Metallopeptidase 1 (MMP1), MMP1 (gene 4312); test: BSK_hDFCGF_MMP1: BioMAP Diversity Plus: hDFCGF Assay for Matrix Metallopeptidase 1 (MMP1) Biomarker Activity (AID 2283064); details: primary human foreskin fibroblasts; actives raise or lower the signal
Outline: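 Human foreskin fibroblasts exposed to chemical for 24 h; MMP1 detected by ELISA, with DMSO as baseline for bidirectional fitting.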

[16] = read-out: Vascular cell adhesion molecule 1 (VCAM1), VCAM1 (gene 7412); test: BSK_hDFCGF_VCAM1: BioMAP Diversity Plus: hDFCGF Assay for Vascular cell adhesion molecule 1 (VCAM1) Biomarker Activity (AID 2283065); details: primary human foreskin fibroblasts; actives raise or lower the signal;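 on AC50: VCAM-1 protein level quantified by ELISA after 24 h chemical exposure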
Outline: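 Human foreskin fibroblast primary cells dosed with chemical, VCAM-1 measured by ELISA at 24 h. Bidirectional curve fitting relative to DMSO as negative control/baseline.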

[17] = read-out: Plasminogen activator inhibitor-1 (PAI1), SERPINE1 (gene 5054); test: BSK_hDFCGF_PAI1: BioMAP Diversity Plus: hDFCGF Assay for Plasminogen activator inhibitor-1 (PAI1) Biomarker Activity (AID 2283066); details: primary human foreskin fibroblasts; actives raise or lower the signal
Outline: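 Human skin fibroblast cultures receive chemical for 24 h before PAI-1 is measured by ELISA; signal changes are fitted bidirectionally against DMSO-treated wells.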

[18] = read-out: Intercellular Adhesion Molecule 1 (ICAM1), ICAM1 (gene 3383); test: BSK_KF3CT_ICAM1: BioMAP Diversity Plus: KF3CT Assay for Intercellular Adhesion Molecule 1 (ICAM1) Biomarker Activity (AID 2283067); details: primary human keratinocytes with fibroblasts; actives raise or lower the signal
Outline: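 Human keratinocyte–foreskin fibroblast co-culture was treated for 24 h. Cell-surface ICAM-1 was quantified by ELISA, fitted bidirectionally relative to DMSO. Cytotoxicity was checked in parallel cultures by SRB total-protein staining.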

[19] = read-out: Interferon-gamma inducible Protein 10 (IP10), CXCL10 (gene 3627); test: BSK_KF3CT_IP10: BioMAP Diversity Plus: KF3CT Assay for Interferon-gamma inducible Protein 10 (IP10) Biomarker Activity (AID 2283068); details: primary human keratinocytes with fibroblasts; actives raise or lower the signal
Outline: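 KF3CT co-culture (keratinocytes + foreskin fibroblasts), 24 h compound, IP-10 by ELISA; bidirectional fit vs DMSO baseline.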

[20] = BSK_KF3CT_SRB: Viability Assessment in the BioMAP Diversity Plus: KF3CT Assay (AID 2283069); details: primary human keratinocytes with fibroblasts;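 further: read 24 h after compound addition; fitted for both signal gain and loss against DMSO baseline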
Outline: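 Overt cytotoxicity is assessed as total protein by sulforhodamine B staining in parallel human skin co-cultures at 24 h after dosing. DMSO serves as negative control and baseline.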

Measured: AC50

CC1(C)C(C=C(Cl)Cl)C1C(=O)OCc1cccc(Oc2ccccc2)c1 (configuration not stated)
inactive: [1] | [3] | [4] | [5] | [6] | [9] | [11] | [12] | [13] | [14] | [15] | [16] | [17] | [18] | [19] | [20]
active: [2] 13.4 µM | [7] 4.2 µM | [8] 8.28 µM | [10] 7.38 µM

S=C(S)NCCNC(=S)S.[Mn+2].[S-]C([S-])=NCCN=C([S-])[S-].[Zn+2]
active: [3] 4.17 µM [middle of 4 runs] | [4] 10.4 µM | [11] 1.41 µM | [16] 5.37 µM and 12.4 µM
inactive: [1] | [2] | [3] | [4] | [5] | [6] | [7] | [9] | [11] | [12] | [13] | [14] | [15] | [16] | [17] | [18] | [19] | [20]

CCCOC(=O)c1ccc(C(=O)OCCC)nc1
inactive: [1] | [2] | [3] | [4] | [5] | [6] | [7] | [8] | [9] | [10] | [11] | [12] | [13] | [14] | [15] | [16] | [17] | [18] | [19] | [20]

C[C@]12CC[C@@H]3c4ccc(O)cc4C[C@@H](CCCCCCCCCS(=O)CCCC(F)(F)C(F)(F)F)[C@H]3[C@@H]1CC[C@@H]2O (some centres not stated)
active: [10] 4.75 µM | [17] 1.64 µM
inactive: [1] | [2] | [3] | [4] | [5] | [6] | [7] | [8] | [9] | [11] | [12] | [13] | [14] | [15] | [16] | [18] | [19] | [20]

COCCO
inactive: [1] | [2] | [3] | [4] | [5] | [6] | [7] | [8] | [9] | [10] | [11] | [12] | [13] | [14] | [15] | [16] | [17] | [18] | [19] | [20]
